Structures are written as SMILES. The panel holds about 79,000 compounds, 15% with a hit somewhere; the sample as a whole holds those more often. A number with no mark means an inactive call. Activity calls are given as the source filed them. Rule as the data show it: active = growth inhibition above about 70%; inactive = the rest.

Experiment [1] is described as follows: NCI Yeast Anticancer Drug Screen. Data for the rad50 strain (AID 155).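 Also: 0% = growth of vehicle-only cultures of the same strain.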 Conditions: S. cerevisiae rad50 strain growth inhibition, hits give high values. Summed up:
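Yeast carrying a defined DNA repair defect were exposed to test compounds, and growth was compared with vehicle-treated controls to give percent inhibition.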

A short description of experiment [2]: NCI Yeast Anticancer Drug Screen. Data for the mec2-1 strain (AID 157). Particulars: S. cerevisiae mec2-1 strain, hits give high values. Summed up: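 Growth inhibition is read against vehicle-treated controls after compound exposure of the mec2-1 yeast strain, which is defective in DNA damage repair or cell cycle control.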
Experiment [3] can be described thus: NCI Yeast Anticancer Drug Screen. Data for the sgs1 mgt1 strain (AID 161).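 Also: 0% = growth of cultures given vehicle only.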 Conditions: S. cerevisiae sgs1 mgt1 strain, hits give high values. An outline of the steps: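 Compounds are added to genetically altered yeast, and growth is compared with cultures given vehicle alone to give percent inhibition.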
A short description of experiment [4]: NCI Yeast Anticancer Drug Screen. Data for the cln2 rad14 strain (AID 165).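 Also: 0% = growth equal to vehicle treated cultures.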 Conditions: S. cerevisiae cln2 rad14 strain, hits give high values. An outline of the steps: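 Growth inhibition, relative to vehicle-treated controls, is the read-out. The test organism is a yeast strain with defined genetic alterations, cln2 rad14.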
Experiment [5] in a line: NCI Yeast Anticancer Drug Screen. Data for the bub3 strain (AID 167). Conditions: S. cerevisiae bub3 mutant strain, hits give high values. Summed up: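 Compounds were applied to a genetically altered yeast strain carrying a cell-cycle control defect. Growth inhibition was scored against vehicle-treated controls.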
A short description of experiment [6]: NCI Yeast Anticancer Drug Screen. Data for the mlh1 rad18 strain (AID 175). Particulars: S. cerevisiae mlh1 rad18 strain growth inhibition, hits give high values. Summed up: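 Cells of a genetically altered yeast strain, deficient in DNA damage repair, were treated with compound. Their growth was then compared with that of vehicle-treated cultures to give inhibition.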

Where [7] appears, read: at 5.0 µM (retest, dose inferred, filed as 0.5).
[8] abbreviates: at 50.0 µM (retest, dose inferred, filed as 5.0).

As to `CC(O)CC(O)CC1CCCO1` (centres undefined), the growth inhibition in experiment [1] (setting [7]) is 5%; in experiment [1] (setting [8]) it was 22%; in experiment [1] (at 50.0 µM), 39.2%; in experiment [2] (setting [7]) it was 1%; in experiment [2] (setting [8]), 9%; in experiment [2] (at 50.0 µM), 35.6%. The growth inhibition in experiment [3] (setting [7]) was 1%; in experiment [3] (setting [8]) it was 4%; in experiment [3] (at 50.0 µM), 25.2%; in experiment [4] (setting [7]), 2%; in experiment [4] (setting [8]), 9%; in experiment [4] (at 50.0 µM), 33.1%. Besides, the growth inhibition in experiment [5] (setting [7]) is 3%; in experiment [5] (setting [8]) it was 19%; in experiment [5] (at 50.0 µM), 82.7% (active); in experiment [6] (setting [7]), 3%; in experiment [6] (setting [8]), 8%; in experiment [6] (at 50.0 µM), 41.2%.

Turning to `c1ccc(OCC2c3ccccc3Nc3ccccc32)cc1`, the growth inhibition was 98% (active) in experiment [1] (setting [7]); 97% (active) in experiment [1] (setting [8]); 71.9% (active) in experiment [1] (at 50.0 µM); 99% (active) in experiment [2] (setting [7]); 98% (active) in experiment [2] (setting [8]); 28.6% in experiment [2] (at 50.0 µM). In addition, the growth inhibition in experiment [3] (setting [7]) was 99% (active); in experiment [3] (setting [8]), 97% (active); in experiment [3] (at 50.0 µM), 26.9%; in experiment [4] (setting [7]), 99% (active); in experiment [4] (setting [8]), 96% (active); in experiment [4] (at 50.0 µM) it was -51.8%. The growth inhibition in experiment [5] (setting [7]) was 92% (active); in experiment [5] (setting [8]), 97% (active); in experiment [5] (at 50.0 µM) it was -0.2%; in experiment [6] (setting [7]) it was 99% (active); in experiment [6] (setting [8]), 95% (active); in experiment [6] (at 50.0 µM), 67.2%.

Turning to `COc1cc(NCC(C)(O)CN2CCC(C)CC2C)c2ncccc2c1` (centres undefined), the growth inhibition in experiment [1] (setting [7]) was 14%; in experiment [1] (setting [8]), 57%; in experiment [1] (at 50.0 µM) it was 83.2% (active); in experiment [2] (setting [7]), 14%; in experiment [2] (setting [8]), 47%; in experiment [2] (at 50.0 µM), 50.1%. In addition, the growth inhibition in experiment [3] (setting [7]) was 20%; in experiment [3] (setting [8]), 61%; in experiment [3] (at 50.0 µM), 77% (active); in experiment [4] (setting [7]), 13%; in experiment [4] (setting [8]) it was 52%; in experiment [4] (at 50.0 µM) it was 79.4% (active). Besides, the growth inhibition was 7% in experiment [5] (setting [7]); 54% in experiment [5] (setting [8]); 80.7% (active) in experiment [5] (at 50.0 µM); 0% in experiment [6] (setting [7]); 58% in experiment [6] (setting [8]); 83.7% (active) in experiment [6] (at 50.0 µM).

Consider `CCOC(=O)[C@@H](F)[C@H](Br)C(=O)OCC`, for which the growth inhibition was 86% (active) in experiment [1] (setting [7]); 99% (active) in experiment [1] (setting [8]); 89.2% (active) in experiment [1] (at 50.0 µM); 58% in experiment [2] (setting [7]); 100% (active) in experiment [2] (setting [8]); 93.2% (active) in experiment [2] (at 50.0 µM). In addition, the growth inhibition in experiment [3] (setting [7]) is 75% (active); in experiment [3] (setting [8]) it was 100% (active); in experiment [3] (at 50.0 µM) it was 88.4% (active); in experiment [4] (setting [7]), 55%; in experiment [4] (setting [8]), 100% (active); in experiment [4] (at 50.0 µM) it was 89.2% (active). Moreover, the growth inhibition in experiment [5] (setting [7]) is 88% (active); in experiment [5] (setting [8]) it was 100% (active); in experiment [5] (at 50.0 µM), 84.7% (active); in experiment [6] (setting [7]), 80% (active); in experiment [6] (setting [8]), 99% (active); in experiment [6] (at 50.0 µM), 93.2% (active).

For `CN(C)c1ccc(C=Nc2ccc(OCCCCCCCCCCC(=O)O)cc2)cc1`, the growth inhibition is 100% (active) in experiment [1] (setting [7]); 100% (active) in experiment [1] (setting [8]); 82.5% (active) in experiment [1] (at 50.0 µM); 100% (active) in experiment [2] (setting [7]); 99% (active) in experiment [2] (setting [8]); 59.9% in experiment [2] (at 50.0 µM). For the same compound, the growth inhibition in experiment [3] (setting [7]) was 77% (active); in experiment [3] (setting [8]) it was 86% (active); in experiment [3] (at 50.0 µM) it was 76.7% (active); in experiment [4] (setting [7]) it was 77% (active); in experiment [4] (setting [8]), 92% (active); in experiment [4] (at 50.0 µM), 75% (active). The growth inhibition in experiment [5] (setting [7]) was 73% (active); in experiment [5] (setting [8]), 84% (active); in experiment [5] (at 50.0 µM), 84.5% (active); in experiment [6] (setting [7]), 100% (active); in experiment [6] (setting [8]), 100% (active); in experiment [6] (at 50.0 µM), 71.5% (active).

Regarding `Cc1c(N2CCCC2)cc2c(c1NC(=O)c1ccccc1Cl)C(C)(C)CC2(C)C`, the growth inhibition in experiment [1] (setting [7]) was 11%; in experiment [1] (setting [8]), 95% (active); in experiment [1] (at 50.0 µM), 82.8% (active); in experiment [2] (setting [7]), -2%; in experiment [2] (setting [8]) it was 89% (active); in experiment [2] (at 50.0 µM), 59.5%. Also, the growth inhibition in experiment [3] (setting [7]) is 20%; in experiment [3] (setting [8]), 85% (active); in experiment [3] (at 50.0 µM), 73.2% (active); in experiment [4] (setting [7]), 0%; in experiment [4] (setting [8]) it was 91% (active); in experiment [4] (at 50.0 µM) it was 79.3% (active). The growth inhibition is 10% in experiment [5] (setting [7]); 80% (active) in experiment [5] (setting [8]); 90.7% (active) in experiment [5] (at 50.0 µM); 22% in experiment [6] (setting [7]); 91% (active) in experiment [6] (setting [8]); 80.2% (active) in experiment [6] (at 50.0 µM).

As to `CC(C)c1cc(O)c(C(C)(C)C)cc1Cl`, the growth inhibition in experiment [1] (setting [7]) was -1%; in experiment [1] (setting [8]) it was 15%; in experiment [1] (at 50.0 µM), 74.5% (active); in experiment [2] (setting [7]) it was 2%; in experiment [2] (setting [8]), 38%; in experiment [2] (at 50.0 µM) it was 77.2% (active). Further, the growth inhibition was -1% in experiment [3] (setting [7]); 24% in experiment [3] (setting [8]); 77.3% (active) in experiment [3] (at 50.0 µM); 4% in experiment [4] (setting [7]); 45% in experiment [4] (setting [8]); 72.5% (active) in experiment [4] (at 50.0 µM). Moreover, the growth inhibition is -11% in experiment [5] (setting [7]); 30% in experiment [5] (setting [8]); 76.6% (active) in experiment [5] (at 50.0 µM); 3% in experiment [6] (setting [7]); 47% in experiment [6] (setting [8]); 86.8% (active) in experiment [6] (at 50.0 µM).

Regarding `C/C=C/C(=O)N1c2ccccc2CC1c1c(C)[nH]c2ccccc12` (centres undefined), the growth inhibition is 7% in experiment [1] (setting [7]); 90% (active) in experiment [1] (setting [8]); 94.3% (active) in experiment [1] (at 50.0 µM); 3% in experiment [2] (setting [7]); 96% (active) in experiment [2] (setting [8]); 94.8% (active) in experiment [2] (at 50.0 µM). In addition, the growth inhibition is 3% in experiment [3] (setting [7]); 95% (active) in experiment [3] (setting [8]); 94.3% (active) in experiment [3] (at 50.0 µM); 2% in experiment [4] (setting [7]); 86% (active) in experiment [4] (setting [8]); 96% (active) in experiment [4] (at 50.0 µM). The growth inhibition in experiment [5] (setting [7]) was 6%; in experiment [5] (setting [8]) it was 86% (active); in experiment [5] (at 50.0 µM) it was 95.5% (active); in experiment [6] (setting [7]) it was 22%; in experiment [6] (setting [8]), 96% (active); in experiment [6] (at 50.0 µM) it was 96.6% (active).

The values are drawn from PubChem BioAssay (NCI).
